Assay outcomes deposited in PubChem by National Center for Advancing Translational Sciences (NCATS).
Tau fluor cs: counter-screen for tau fibril formation inhibitors | tau K18 P301L Alexa594 fluorescence, heparin fibrillization | Potency, µM (top dose mostly 57.7 µM), without a hit: at the highest dose activity change, negative = decrease | 280,000 tested, 0.93% active; also: nearly all actives have a fitted effect of over 55% in size
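Human tau K18 P301L (15 uM unlabeled, 0.24 uM Alexa 594-labeled) in 100 mM sodium acetate pH 7 with 20 uM heparin, 6 hr at 37 C. ThT 30 uM added, 1 hr ambient; Alexa 594 FP and total fluorescence read at 555/632 nm.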
TRb-SRC2 inh: TRbeta-SRC2 interaction inhibition. P10828. TRbeta-SRC2 peptide binding, fluorescence polarization; receptor liganded with 1 µM T3. Potency, µM (series often up to 106 µM), for the others: at the top dose activity change, negative = inhibition, most hits filed as inhibitors. 280,000 tested, 0.065% active. AID 1469;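 also: plate controls were bound peptide for no effect and peptide without receptor for full effect; nearly all actives have a fitted effect of over 50% in size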
Target sequence (P10828 whole entry, looked up): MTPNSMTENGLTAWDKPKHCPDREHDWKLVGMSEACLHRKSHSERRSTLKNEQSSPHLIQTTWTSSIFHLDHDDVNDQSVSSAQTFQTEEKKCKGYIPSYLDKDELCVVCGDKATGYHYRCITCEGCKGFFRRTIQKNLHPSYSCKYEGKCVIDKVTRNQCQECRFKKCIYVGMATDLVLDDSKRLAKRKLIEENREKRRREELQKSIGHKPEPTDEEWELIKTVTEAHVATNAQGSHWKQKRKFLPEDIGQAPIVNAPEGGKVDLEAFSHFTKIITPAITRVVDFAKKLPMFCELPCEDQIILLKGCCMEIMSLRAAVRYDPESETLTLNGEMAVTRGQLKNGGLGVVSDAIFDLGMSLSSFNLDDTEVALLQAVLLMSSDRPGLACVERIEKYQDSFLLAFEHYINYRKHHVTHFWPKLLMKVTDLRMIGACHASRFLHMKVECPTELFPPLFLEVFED
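Human TRb LBD (0.6 uM) plus Texas Red-labeled SRC2 peptide (20 nM), 1uM T3, 5% DMSO, 5 hr at ambient temperature. Decreased polarization (555/632 nm) flags inhibition; data normalized to free and bound peptide controls.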
TR SRC2 fluor cs: counter-screen for TRb-SRC2 inhibitors: fluorescence interference; TRb/SRC2 Texas Red total fluorescence interference; Potency, µM (titrated, usually from 106 µM), inactives show at the top dose fluorescence change, negative = quenching; 280,000 tested, 0.29% active; active = well fitted curve in either direction with a large enough effect; inconclusive = small, poorly fitted or top-dose-only effect
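Human TRb ligand-binding domain at 0.6 uM with 20 nM Texas Red SRC2 peptide in Tris buffer containing 1 uM T3 and 5% DMSO, incubated with compound 5 h at ambient temperature. Total fluorescence (555/632 nm) calculated as parallel + 2 × perpendicular.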
Tau FP inhib: inhibitors of human tau fibril formation | Potency, µM (series often up to 57.7 µM), for the others: at the highest dose activity, negative = inhibition, usual class: inhibitors | AID 1468 | 280,000 tested, 0.39% active | K18 P301L tau heparin fibrillization, Alexa594 FP, 6 h | P10636; also: nearly all actives have a fitted effect of over 55% in size
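Quantitative HTS format: compounds meet 15 uM recombinant K18 P301L tau and Alexa 594-tau tracer in 100 mM sodium acetate pH 7; 20 uM heparin triggers fibrillization at 37 C over 6 hr; FP gives the signal.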
Tau fibril ThT: tau fibrillization inhibition (ThT binding). 270,000 tested, 2.1% active. AID 1460. recombinant tau K18 P301L, heparin-induced fibrillization, ThT fluorescence. Potency, µM (series often up to 57.4 µM), inactives show top-dose activity, negative = inhibition, hits mostly inhibitors; also: nearly all actives have a fitted effect of over 55% in size
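Using a mix of unlabeled (15 uM) and Alexa 594-labeled (0.24 uM) tau K18 P301L, heparin-triggered fibrillization over 6 hr at 37 C was scored by ThT fluorescence.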
An asterisk follows results filed as active; u = inconclusive; x = no result shown; [ ] = dose if it differs, or a comment. Only some compounds are listed: those with a hit (about 3.1% of all), similar ones and a draw of the others. Unless noted, calls follow the shape of the dose curve; as a rule, active = well fitted curve in the direction sought with a large enough effect; inconclusive = small, poorly fitted or top-dose-only effect, or another doubt; inactive = no such curve, though single readings can be large; an effect the other way counts as inactive or inconclusive. Unless noted, % is scaled to controls: 0 for no effect and ±100 for the full control effect; potency is read from the fitted curve at half-maximal effect.

SMILES | Tau fluor cs | TRb-SRC2 inh | TR SRC2 fluor cs | Tau FP inhib | Tau fibril ThT
CC1=NN(C(N)=S)C(=O)C1N=Nc1cccc(C)c1 (stereo not given) | -13% | -1% | -6% | 0% | u
COCCN(CCOC)c1nc(C)nc2c1nc(-c1ccccc1)n2CCCN(C)C | -5% | -2% | -2% | 3% | -1%
S=C(NCc1ccccc1)NNc1nc2ccccc2[nH]1 | u | 3% | -2% | u | 28µM*
CC(/C=C(\NC(=O)c1ccccc1)C(=O)N=Nc1c(O)[nH]c2ccc(C)cc12)=C\c1ccccc1 | u | -6% | -4% | -3% | 20µM*
Cc1ccc(NC(=O)CSc2nc3ncccc3[nH]2)cc1F | -13% | -2% | 7% | -5% | -10%
NC(=Nc1ccc(N)cc1)C(N)=Nc1ccc(N)cc1 | u | 6% | -3% | u | 8.9µM*
N#C/C(=N\Nc1cccc(C(F)(F)F)c1)C(=O)c1ccsc1 | u | 6% | -17% | 15% | 14µM*
CCN(CC)S(=O)(=O)c1cccc(C(=O)N/N=C/c2ccc(O)c(O)c2O)c1 | u | -5% | -28% | 8.9µM* | 3.2µM*
COC(=O)c1sccc1S(=O)(=O)N(CC(=O)Nc1ccccc1C)c1ccc(Cl)cc1 | -18% | -6% | -4% | 4% | 1%
Cn1cc(C=O)c2ccccc21 | -5% | -2% | -3% | 2% | 5%
Cc1cc(N/N=C/c2ccc(O)c(C)c2O)nc(-c2ccccc2O)n1 | 7.9µM*[quencher] | 12% | u | u | u
O=C1Nc2ccc(F)cc2C12Nc1ccccc1-c1nnc(SCc3ccccc3)nc1O2 (stereo not given) | u | -3% | -4% | u | u
S=C(Nc1ccc(Nc2ccccc2)cc1)NC1CCCCCC1 | 10µM*[quencher] | 2% | -3% | 9% | -16%
COc1ccc(-c2nc3ccc([N+](=O)[O-])cc3[nH]2)cc1 | u | 6% | -1% | -3% | 11µM*
CCN1/C(=C/c2ccc3cc(C)cc(C)c3[n+]2CC)Sc2cc(C)ccc21 | u | 5% | -1% | u | 4.5µM*
CC1=C(c2ccc(C)c(C)c2)S(=O)(=O)N=C1N1CCC(C(=O)Nc2cccc(F)c2)CC1 | -15% | 5% | -4% | -16% | 6%
CCCC(=O)Nc1nc(C)c(-c2csc(Nc3ccccc3C)n2)s1 | -26% | -1% | -1% | u | u
Cc1ccccc1-c1nc(CNC(=O)NC2CCCCC2)c(C)o1 | 0% | -3% | -1% | 3% | -4%
CC(/C=C/C=C/c1ccccc1)=N\NC(=O)c1cccnc1 | -6% | -4% | -3% | -1% | u
COc1ccc(NC(=O)Cn2nc(-c3ccccc3)c3cnc4ccc(C)cc4c32)cc1 | -4% | 2% | -24% | -12% | -4%
COc1ccc(/C=C2\SC(=O)N(CCNC(=O)Cc3coc4cc(C)ccc34)C2=O)cc1OC | -25% | -2% | 0% | u | 13µM*
COc1cccc2nc3cc(C)c(C)cc3nc12 | -27% | 3% | -9% | u | 22µM*
COc1cccc(NC(=O)c2cc3c(=O)n(C)c4ccccc4c3n2C)c1 | -7% | 3% | -3% | -11% | -6%
Nc1nc(SCC(=O)Nc2cccc(C(F)(F)F)c2)n[nH]1 | -20% | -2% | 1% | -1% | -10%
COc1cccc(/C=C2\SC(=S)NC2=O)c1OS(=O)(=O)c1ccc(NC(C)=O)cc1 | -17% | 1%[53 µM] | -4%[53 µM] | -11% | u
CCN(CC)S(=O)(=O)c1ccc2oc(C(=O)NCc3ccccc3OC)c(C)c2c1 | -27% | -3% | -2% | 0% | u
O=C1/C(=C/c2ccc(O)c(O)c2)SC(=S)N1Nc1ccccc1 | 11µM*[quencher] | 22% | 10% | -5% | 5µM*
Nc1ccc2ncccc2c1 | -21% | -4% | -7% | u | 16µM*
